From PubChem
The full list was thinned out, with hits kept by preference.
Giardia FBPA inh-1: inhibitors of Giardia lamblia fructose-1,6-bisphosphate aldolase; Potency, µM (titrated, usually from 59.6 µM), without a hit: at the top dose activity, negative = inhibition, usual class: inhibitors; A8B2U2; 290,000 compounds, 0.71% hits; purified Giardia FBPA; AID 2451; note: potency is the fitted concentration of half-maximal effect; % is set by controls: 0 for no effect and ±100 for the full control effect; nearly all actives have a fitted effect of over 55% in size
Target sequence (A8B2U2 whole entry, looked up): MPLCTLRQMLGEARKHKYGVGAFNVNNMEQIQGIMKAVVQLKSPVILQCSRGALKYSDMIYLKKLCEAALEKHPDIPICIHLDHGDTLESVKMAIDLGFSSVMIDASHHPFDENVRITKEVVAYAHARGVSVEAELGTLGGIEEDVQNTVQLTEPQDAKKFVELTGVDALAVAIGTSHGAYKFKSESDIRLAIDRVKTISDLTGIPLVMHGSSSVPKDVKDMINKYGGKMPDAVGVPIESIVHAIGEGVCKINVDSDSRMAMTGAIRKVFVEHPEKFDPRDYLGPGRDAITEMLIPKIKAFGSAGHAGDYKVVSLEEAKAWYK
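Giardia FBPA (40 nM reagent) was preincubated 10 min at RT with compound (up to 57.5 uM final), then substrate plus GAPDH/TPI/NAD/arsenate coupling system with diaphorase/resazurin was added; resorufin fluorescence (525/598 nm) was read after 20 min.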
Sm TGR inh: blocks Schistosoma mansoni thioredoxin glutathione reductase | Q962Y6 | purified TGR, DTNB reduction, TNB absorbance 405 nm | Potency, µM (doses to about 114 µM), for the others: at the highest dose activity change, negative = inhibition, hits mostly inhibitors | 360,000 compounds, 3% hits | AID 485364; note: potency is the fitted concentration of half-maximal effect; % is set by controls: 0 for no effect and ±100 for the full control effect; nearly all actives have a fitted effect of over 60% in size
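Kinetic colorimetric format: TGR-catalysed, NADPH-driven DTNB reduction monitored via TNB absorbance. Enzyme dispensed at 20 nM; compound exposure 15 min at room temperature before reaction start.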
CHX counter: affects cycloheximide protein synthesis inhibition readout, counter-screen; AID 2314; max response, %; cell reporter, cycloheximide protein synthesis inhibition counterscreen; 300,000 compounds, 12% hits; in the data active = max response mostly above about 13%, no sharp cut-off; inactive = mostly below about 14%; note: read at 38.3 µM for the half of the compounds with a filed dose; 0% is about no effect
Tb PYK inh: T. brucei pyruvate kinase inhibition; Q57TT1; 410,000 compounds, 0.12% hits; Potency, µM (top dose mostly 76.8 µM), without a hit: at the highest dose activity, negative = inhibition, usual class: inhibitors; AID 624173; TbPYK enzyme, Kinase-Glo Plus ATP luminescence, 45 min; note: potency is the fitted concentration of half-maximal effect; % is set by controls: 0 for no effect and ±100 for the full control effect; nearly all actives have a fitted effect of over 50% in size
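Assay buffer: 50 mM TEA pH 7.2, 100 mM KCl, 10 mM MgCl2, 0.05% BSA, 0.01% Tween-20. Pyruvate kinase from T. brucei plus substrate met compound, then ADP (130 uM final). Luminescence was read post 45 min RT.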
LmPK inhibitor: blocks Leishmania mexicana pyruvate kinase activity; purified LmPK, Kinase-Glo ATP luminescence, 1 h; Q27686; 290,000 compounds, 0.37% hits; Potency, µM (series often up to 57.5 µM), inactives show at the highest dose activity change, negative = inhibition, hits mostly inhibitors; note: potency is the fitted concentration of half-maximal effect; % is set by controls: 0 for no effect and ±100 for the full control effect
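Kinase-Glo luminescence read after 1 h RT reaction of 0.1 nM LmPK with 0.5 mM PEP and 0.1 mM ADP. Activity scaled between uninhibited and enzyme-free controls.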
Shiga toxin inh: blocks Shiga toxin action in Vero cells; Vero cells, Shiga toxin protein synthesis inhibition reporter; inhibition, % at 38.7 µM; 290,000 compounds, 9.2% hits; AID 2315; in the data active = inhibition mostly above about 28%, no sharp cut-off; inactive = mostly below about 43%; note: 0% is about no effect
Giardia growth: blocks growth of Giardia lamblia trophozoites; Potency, µM (titrated, usually from 57.5 µM), without a hit: top-dose activity change, negative = inhibition, usual class: inhibitors; 1,500 compounds, 5% hits; Giardia lamblia trophozoite growth inhibition; shares compounds with Giardia FBPA inh-1;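 note: potency is the fitted concentration of half-maximal effect; trophozoites exposed to compound for 48 h at 37 °C; % is set by controls: 0 for no effect and ±100 for the full control effect; nearly all actives have a fitted effect of over 70% in size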
Mammal cell tox: toxic to mammalian cells in Giardia aldolase counter-screen; shares compounds with Giardia FBPA inh-1; mammalian cell viability counter-screen, qHTS; Potency, µM (doses to about 57.5 µM), without a hit: top-dose viability change, negative = toxicity, usual class: inhibitors; 1,500 compounds, 4% hits; AID 2786;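 note: Chinese hamster ovary cells used as mammalian cytotoxicity surrogate; viability measured as cellular ATP by luminescence; potency is the fitted concentration of half-maximal effect; compound exposure lasted 48 h before reading; % is set by controls: 0 for no effect and ±100 for the full control effect; nearly all actives have a fitted effect of over 60% in size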
Giardia FBPA inh-2: confirmation of Giardia fructose-bisphosphate aldolase inhibitors | shares compounds with Giardia FBPA inh-1 | 1,500 compounds, 5% hits | Potency, µM (series often up to 57.5 µM), for inactives: at the top dose activity change, negative = inhibition, hits mostly inhibitors | AID 2787 | purified Giardia aldolase enzyme activity, qHTS; note: potency is the fitted concentration of half-maximal effect; % is set by controls: 0 for no effect and ±100 for the full control effect; nearly all actives have a fitted effect of over 45% in size
Rabbit aldolase: rabbit FBP aldolase inhibition by Giardia aldolase hits | AID 2794 | shares compounds with Giardia FBPA inh-1 | 1,500 compounds, 4% hits | Potency, µM (titrated, usually from 57.5 µM), for inactives: at the top dose activity, negative = inhibition, usual class: inhibitors | Rabbit muscle FBPA enzyme inhibition, selectivity counter-screen; note: potency is the fitted concentration of half-maximal effect; % is set by controls: 0 for no effect and ±100 for the full control effect; nearly all actives have a fitted effect of over 60% in size
Target sequence (P00883 whole entry, looked up): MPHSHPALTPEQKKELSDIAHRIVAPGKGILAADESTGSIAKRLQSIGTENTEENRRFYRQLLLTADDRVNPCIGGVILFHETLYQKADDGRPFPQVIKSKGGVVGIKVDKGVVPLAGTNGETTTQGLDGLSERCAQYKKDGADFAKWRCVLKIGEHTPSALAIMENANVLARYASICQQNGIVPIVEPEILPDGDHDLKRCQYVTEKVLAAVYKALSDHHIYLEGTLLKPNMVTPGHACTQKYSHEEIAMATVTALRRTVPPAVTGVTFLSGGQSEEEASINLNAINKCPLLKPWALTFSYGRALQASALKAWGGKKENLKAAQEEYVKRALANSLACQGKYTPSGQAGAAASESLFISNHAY
GAPDH coupling: GAPDH inhibition flagged for Giardia aldolase hits. shares compounds with Giardia FBPA inh-1. GAPDH coupling enzyme counterscreen, biochemical, qHTS. Potency, µM (highest dose often 57.5 µM), for inactives: at the highest dose activity change, negative = inhibition, hits mostly inhibitors. 1,500 compounds, 6% hits; note: potency is the fitted concentration of half-maximal effect; % is set by controls: 0 for no effect and ±100 for the full control effect; nearly all actives have a fitted effect of over 55% in size
An asterisk follows results filed as active; ? = inconclusive; . = no result shown; [ ] = another dose, or the depositor's remark. Unless noted, calls come from the whole dose curve; as a rule, active = well fitted curve in the direction sought with a large enough effect; inconclusive = small, poorly fitted or top-dose-only effect, or another doubt; inactive = no such curve, though single readings can be large; an effect the other way counts as inactive or inconclusive.

SMILES | Giardia FBPA inh-1 | Sm TGR inh | CHX counter | Tb PYK inh | LmPK inhibitor | Shiga toxin inh | Giardia growth | Mammal cell tox | Giardia FBPA inh-2 | Rabbit aldolase | GAPDH coupling
COc1cccc2sc(N(Cc3cccnc3)C(=O)C3COc4ccccc4O3)nc12 (stereo not drawn) | . | -4% | . | 4%[15.4 µM] | . | . | . | . | . | . | .
COc1ccc(CCNC(=O)Cc2cccs2)cc1 | 5% | -1% | 9 | -11% | 0% | 20 | . | . | . | . | .
COc1ccccc1N1CCN(CC(=O)c2ccc(F)cc2)CC1 | 16µM* | 22µM* | 2 | -3% | -2% | 6 | -24% | 7% | -18% | 3% | 5%
CCCCNC(=O)CSc1nc2cc3c(cc2c(=O)n1CCCCCC(=O)NCc1ccc(OC)cc1)OCO3 | . | 9% | . | -5% | . | . | . | . | . | . | .
COc1ccc(/C=C/C(=O)NC(=S)N2C[C@H]3C[C@H](C2)c2cccc(=O)n2C3)cc1OC | 7.9µM* | -25% | -2 | 3% | 2% | -9 | ? | 1% | 5% | 0% | 17%
COc1ccccc1CN1CCN(C(=O)COc2ccc3ccccc3c2)CC1 | 20µM* | -9% | 13 | -1% | 0% | -1 | 11%[10.4 µM] | 7% | -2% | 15% | 1%
CS(=O)(=O)N(CC(=O)N/N=C/c1cccc2c1OCCO2)c1ccccc1Br | 0% | 9% | -4 | -6% | -2% | -21 | . | . | . | . | .
N#Cc1ccccc1Sc1ccccc1C(=O)NCC(c1ccco1)N1CCCC1 (stereo not drawn) | . | -2% | . | -2% | . | . | . | . | . | . | .
CCN1c2ccccc2-c2nc(SCC(=O)NCc3ccc(C)cc3)ncc2S1(=O)=O | . | 12% | . | 0% | . | . | . | . | . | . | .
CCOC(=O)c1ccc(NC(=O)C2Cc3ccccc3C(=O)O2)cc1 (stereo not drawn) | . | 0% | . | 5% | . | . | . | . | . | . | .
CC1CCCC/C1=N\NC(=S)Nc1cccnc1 (stereo not drawn) | 18µM* | ? | 4 | -14% | 11% | 18 | 24% | 0% | -4% | 2% | 4%
CC1(C)Cc2sc3c(=O)[nH]c(=S)[nH]c3c2CO1 | 10µM* | -9% | 1 | ? | -7% | 42 | -5%[38.3 µM] | 5% | -7% | 12% | 4%
O=C1NC(=O)N(c2ccccc2)C(=O)/C1=C\c1ccc([N+](=O)[O-])o1 | 20µM* | 8.9µM* | -1 | . | -17% | -7 | -22% | 7% | -26% | -25% | -19%
CC(=O)Oc1ccc2c(c1)CCC1C2CC[C@@]2(C)C1CC(OC(C)=O)C2OC(C)=O (stereo partly drawn) | -4% | . | . | . | . | . | . | . | . | . | .
COc1cccc(CN2CCN(Cc3cc(OC)c(OC)c(OC)c3)CC2)c1OC | 13µM* | -23% | -2 | 1% | -1% | -3 | ? | -14% | -8% | 3% | -11%
COC(=O)[C@H]1C[C@@H]2CC[C@@H](O)C[C@@H]2N1Cc1c(F)cccc1Cl | 0% | . | . | . | . | . | . | . | . | . | .
O=C(Nc1ncn[nH]1)c1ccccc1O | 20µM* | 0% | 0 | -1% | -2% | 1 | ? | -3% | -12% | -3% | 8%
Cc1nnc(NC(=O)CSCc2cc(=O)c3cc(Cl)ccc3[nH]2)s1 | . | -5% | . | 0% | . | . | . | . | . | . | .
CCc1nnc(NC(=O)CN2CCN(Cc3cccc(OC)c3)CC2)s1 | 3.2µM* | -26% | -3 | 0% | -7% | -18 | ? | 7% | 12% | 9% | 20%
COc1cc(OC)cc(C(=O)NC(=S)N2C[C@H]3C[C@H](C2)c2cccc(=O)n2C3)c1 | 11µM* | -4% | -3 | -9% | -1% | 3 | 18% | 12% | 6% | -2% | 13%
C=CCc1ccc(OCCOc2cccc3ccc(C)nc23)c(OC)c1 | 11µM* | 12% | 30* | 24% | -6% | 59* | ? | -19% | -22% | -13% | -9%
CCC(C)N1C(=O)/C(=C/c2ccc3c(c2)CCN3CCCCl)C(=O)NC1=S (stereo not drawn) | 11µM* | ? | 0 | ? | -22% | -7 | 6%[10.4 µM] | -5% | ? | -8% | 6%
CC(=O)N1C[C@H]2CON(C)[C@H]2C[C@H]1c1ccc(-c2ccc(C#N)cc2)cc1 | . | . | . | 2% | . | . | . | . | . | . | .
CN1C(=O)NC(=O)/C(=C\c2ccc([N+](=O)[O-])o2)C1=O | 18µM* | 7.9µM* | -2 | ? | -26% | -10 | ? | -5% | ? | ? | ?
CC(=O)c1cccc(NC(=O)NC(C)C2CCCO2)c1 (stereo not drawn) | 8% | 7% | 3 | -1% | -1% | -5 | . | . | . | . | .
COc1ccc2c(CC(=O)NC(Cc3ccc(Cl)cc3)C(=O)O)cc(=O)oc2c1C (stereo not drawn) | -8% | -13% | -1 | 0% | 2% | 2 | . | . | . | . | .
Cc1cc(C(C)(C)C)cc(C)c1S(=O)(=O)N1CCN(C(=O)c2cc([N+](=O)[O-])c[nH]c2=O)CC1 | 7% | 0% | -4 | 1% | 7% | 1 | . | . | . | . | .
CCOCCCN1C(=O)c2[nH]nc(-c3ccccc3O)c2C1c1ccc(CC)cc1 (stereo not drawn) | . | -3% | . | -1% | . | . | . | . | . | . | .
COc1ccccc1N1CCN(Cc2ccc(SC)cc2)CC1 | 16µM* | -3% | -1 | 1% | -9% | -4 | -17% | -8% | 5% | 0% | 1%
